# Data as given in PubChem BioAssay AID1851 (National Center for Advancing Translational Sciences (NCATS), 2009).
# Several values for one entry are separate records, joined by “and”; a condition that tells them apart may be missing. Equal entries are not always repeated. Among all 16,000 compounds or so, about 5,800 (36%) were called active. Roughly 23% stayed inconclusive and do not appear here. Calls follow the shape of the dose curve; as a rule, active = well fitted curve in the direction sought with a large enough effect; inconclusive = small, poorly fitted or top-dose-only effect, or effect the other way; inactive = no such curve, though single readings can be large or run the other way. The list shows a part of the results. A structure can be active in one record and inactive in another.
# Target: Cytochrome P450 2C19 (Homo sapiens) (UniProt P33261)
# Sequence (P33261 whole entry, looked up): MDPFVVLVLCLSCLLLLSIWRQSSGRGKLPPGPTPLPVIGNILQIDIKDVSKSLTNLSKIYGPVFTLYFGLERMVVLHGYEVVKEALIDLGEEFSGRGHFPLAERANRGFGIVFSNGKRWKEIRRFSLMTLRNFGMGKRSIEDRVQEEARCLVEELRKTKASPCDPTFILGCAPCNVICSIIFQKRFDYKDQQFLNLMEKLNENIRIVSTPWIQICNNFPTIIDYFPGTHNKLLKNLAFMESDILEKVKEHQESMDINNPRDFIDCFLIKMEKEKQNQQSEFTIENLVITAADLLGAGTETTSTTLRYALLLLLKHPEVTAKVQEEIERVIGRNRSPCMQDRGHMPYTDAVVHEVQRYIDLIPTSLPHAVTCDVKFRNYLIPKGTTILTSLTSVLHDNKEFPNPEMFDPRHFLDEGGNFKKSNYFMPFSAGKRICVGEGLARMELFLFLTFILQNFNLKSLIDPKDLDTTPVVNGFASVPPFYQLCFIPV
# Experiment: Cytochrome panel assay with activity outcomes
# Conditions: recombinant CYP, pro-luciferin dealkylation, luminescence, p450-cyp2c19; series mostly up to 57.1 µM; activity, negative = inhibition: at the top concentration
# % is scaled to controls: 0 for no effect and ±100 for the full control effect.
SMILES,"activity, negative = inhibition",AC50
CCS(=O)(=O)N(C)[C@@H]1c2cc(C#N)ccc2OC(C)(C)[C@H]1O,-11.7% (inactive),–
Cc1ccc2c(c1)C1(SCCS1)C(=O)N2,–,25.1 µM (active)
COCCn1c(C)cc(C2=NNC(=Nc3ccc(F)cc3)SC2)c1C,–,6.31 µM (active)
CO/N=C(/CNC(=O)c1ccc(Cl)cc1Cl)c1ccc(Cl)cc1,–,0.398 µM (active)
CO[C@H]1COC(=O)C/C=C\[C@@H](C)COC(=O)[C@@H](C)NC(=O)C/C=C\[C@@H]1C,16.7% [at 11.4 µM] (inactive),–
CN(C)c1ccc(-c2nc3n(n2)C(c2cccnc2)C2=C(CC(C)(C)CC2=O)N3)cc1 (stereo unspecified),–,14.1 µM (active)
CCNc1ncc2nc(-c3ccc(Cl)cc3)c(=O)n(Cc3cccc(OC)c3)c2n1,11.2% (inactive),–
Nc1ccc(C(=O)C[C@H](N)C(=O)O)cc1O,-13.9% [at 11.4 µM] (inactive),–
O=[N+]([O-])c1ccc(Cl)c(/C=N/N2CCN(Cc3ccccc3)CC2)c1,–,17.8 µM (active)
C=CCNC(=S)N1CCN(c2ncc3c(=O)c(C(=O)O)cn(CC)c3n2)CC1,-24.5% (inactive),–
CCC(c1nnnn1CCOC)N1CCN(C(=O)c2ccco2)CC1 (stereo unspecified),–,3.98 µM (active)
CCc1ccccc1N1C(=O)c2cccc3c(N4CCOCC4)c([N+](=O)[O-])cc(c23)C1=O,–,3.98 µM (active)
CCC(C)NC(=O)c1ccccc1NC(=O)Nc1ccccc1 (stereo unspecified),–,10 µM (active)
CCCn1c(N)[n+](CC(=O)c2ccco2)c2ccccc21,-19% (inactive),–
COc1cccc(Cn2c(=O)c(-c3ccc(Cl)cc3)nc3cnc(N4CCN(C)CC4)nc32)c1,61.1% (inactive),–
CCOc1cc(NC(=O)C2CCCCC2)c(OCC)cc1NC(=O)c1ccco1,–,7.94 µM (active)
CC(=O)OCC(=O)[C@]12OC(C)(C)O[C@@H]1C[C@H]1[C@H]3CC=C4C[C@@H](O)CC[C@]4(C)[C@H]3CC[C@]12C,4.13% [at 11.4 µM] (inactive),–
Cc1cccc(CNc2ncncc2-c2cccnc2)c1,–,10 µM (active)
O=C(CC(=O)N/N=C\c1c(Cl)cccc1Cl)NCc1ccccc1,–,2.51 µM (active)

SMILES,"activity, negative = inhibition",AC50
N#Cc1c(N2CCCCC2)nc(N)c2c(N)nc3c(c12)CC(c1ccccc1)O3 (stereo unspecified),–,6.31 µM (active)
CCN1C(=O)[C@H]2[C@H]3[C@H](O)[C@H](O)C/C(=N/OCC(C)C)[C@@H]3CC[C@@H]2C1=O,-7.39% [at 11.4 µM] (inactive),–
C/C(=N\Nc1nc(N)cc(Cl)n1)c1cccc([N+](=O)[O-])c1,2.88% (inactive),–
Cc1ccccc1NC(=O)/C(=C/c1ccccc1)c1ccccc1,–,10 µM (active)
O=C(Oc1ccccc1)N1CCC2(CC1)CCN(c1ccncc1)CC2,-32.8% (inactive),–
O=C(NC(=S)Nc1nc(-c2ccc(Br)cc2)cs1)c1cccnc1,–,10 µM (active)
Cc1c(C#N)c(=O)oc2ccc3ccccc3c12,6.24% (inactive),–
CCC(C#CCN1CCCCC1)(CC)OCCC#N,–,14.1 µM (active)
COc1ccc(OC[C@@H](CO)OC)cc1,28.9% [at 11.4 µM] (inactive),–
O=C1C[C@@H](O)[C@@H](O)[C@H]2[C@@H]3C(=O)N(Cc4ccccc4)C(=O)[C@@H]3CC[C@H]12,-9.62% [at 11.4 µM] (inactive) and 25.4% [at 11.4 µM] (inactive),–
CC(=O)N=c1sccn1CC(=O)c1ccc([N+](=O)[O-])cc1,–,10 µM (active)
C/C=C\C(=O)N(CC)c1ccccc1C,-41.5% [at 25.6 µM] (inactive),–
Cc1ccc(/C=N/NC(=O)CSc2nc3nc(C)cc(C)n3n2)cc1,-39.3% (inactive),–
COc1cccc(-c2cc(=O)c3ccccc3o2)c1N,–,6.31 µM (active)
Cc1ccc2cc(CCNC(=O)c3ccc(Br)o3)c(=O)[nH]c2c1,–,2.24 µM (active)
Cc1ccc(N(C(=O)c2csnn2)C(C(=O)NC(C)(C)C)c2cccs2)cc1 (stereo unspecified),–,2.51 µM (active)
Cc1cc(C)c(NC(=O)C(C)Sc2nnc(-c3ccco3)n2-c2ccccc2)c(C)c1 (stereo unspecified),–,1.78 µM (active)
CC(C)=CCC/C(C)=C/CO/N=C1/C[C@@H](O)[C@@H](O)[C@@H]2[C@@H]3C(=O)N(C[C@@H]4CCCO4)C(=O)[C@H]3CC[C@H]12,-12% [at 11.4 µM] (inactive),–
Cc1ccc(C)c(CN2C(=O)C3CCCN3c3ccc(C#N)cc32)c1 (stereo unspecified),–,3.16 µM (active)

SMILES,"activity, negative = inhibition",AC50
CCCCCCCCCCCCCCCCCCOC[C@@H](COP(=O)([O-])OCC[N+](C)(C)C)OC,25.4% (inactive),–
CCOC(=O)c1ccc(Nc2nc(C(=O)OCC)nc3ccccc23)cc1,–,1.41 µM (active)
COc1ccccc1OCC(=O)NNC(=O)c1cnccn1,-6.18% (inactive),–
O=C(NC(=S)NNC(=O)c1cccs1)c1ccco1,-21.9% (inactive),–
COc1ccc(NC(=O)N2CCCC3(CCN(C(=O)c4c(C)noc4C)CC3)C2)cc1,–,inactive
CC(C)(C)c1onc(OCP(=O)(O)O)c1C[C@@H](N)C(=O)O,-1.17% (inactive),–
Cc1cc(NC(=O)COc2ccc(Cl)cc2Cl)n(-c2ccccc2)n1,–,1.12 µM (active)
COc1ccc(C(C(=O)NC2CCCC2)N(C(=O)c2snc(-c3ccc(F)cc3)c2N)c2ccccc2)cc1 (stereo unspecified),-13% (inactive),–
CCn1c(SCC(=O)c2ccccc2)nnc1-c1cccs1,–,0.794 µM (active)
Cn1c(=O)cc(OCCCC(=O)N2CCN(c3ccccc3)CC2)c2ccccc21,–,1.26 µM (active)
Cn1ncc(Cl)c1C(=O)Nc1cccnc1,-28.6% (inactive),–
CCN(c1ccccc1)c1cc(NC)[n+](C)c(C)n1,-3.33% (inactive),–
N/C(=N\OC(=O)Cc1ccc(Cl)cc1)c1cccnc1,–,15.8 µM (active)
Clc1cccc(Cl)c1NC1=NCCN1,–,inactive and 5.01 µM (active)
CC(=O)N1CCC2(CCCN(c3ccccn3)C2)CC1,-20.4% (inactive),–
C[C@](N)(Cc1ccc(O)c(O)c1)C(=O)O,26% (inactive),–
COC(=O)C/C=C\[C@@H](C)[C@@H](/C=N\OC[C@@H](O)COCc1ccco1)NS(=O)(=O)c1ccc(C)cc1,-9.48% [at 11.4 µM] (inactive),–
CCn1c(SCC(=O)c2ccc3ccccc3c2)nnc1-c1cccs1,–,0.708 µM (active)
